Compound activity deposited in PubChem BioAssay by National Center for Advancing Translational Sciences (NCATS).
This is a sample that favours compounds with a hit; in the whole collection about 0.95% have one here.
Resorufin fluor: resorufin region autofluorescence; Compound fluorescence, resorufin region 547/598 nm, buffer; hits give high values; max dye-equivalent concentration, M; 59,000 tested, 0.04% active; AID 588
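Compounds in 100 mM Tris buffer, pH 8.0, incubated 15 min at room temperature, then read with 547 nm excitation and 598 nm emission filters. Fluorescence was converted to dye-equivalent concentration using an on-plate six-point resorufin standard curve.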
A647 autofl: compound fluoresces in the A647 spectral region. Compound fluorescence, A647 channel (570/671 nm), Tris buffer. max dye-equivalent concentration, M. 59,000 tested, under 10 active. AID 592
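Compounds pinned into 100 mM Tris pH 8.0, 15 min at room temperature, then read with 570 nm excitation/671 nm emission filters. Fluorescence normalized to an on-plate six-point Alexa 647 standard curve, giving dye-equivalent concentration per compound concentration.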
Rhodamine autofl: compound fluoresces in the rhodamine spectral region; Rhodamine-region fluorescence, 547/598 nm, Tris buffer; hits give high values; max dye-equivalent concentration, M; 59,000 tested, 0.05% active; in the data active means max dye-equivalent concentration above about 11 nM; inconclusive means between about 1.1 nM and that limit
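Read-out is relative fluorescence at 547 nm excitation and 598 nm emission, expressed as dye-equivalent concentration using rhodamine standards on every plate. Each compound was profiled across a concentration series after 15 min in 100 mM Tris, pH 8.0.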
Fluorescein autfl: fluorescein region autofluorescence; 59,000 tested, 0.91% active; AID 593; max fluorescein-equivalent concentration, M; Compound autofluorescence, 480/540 nm, fluorescein-equivalent; hits give high values; in the data active means max fluorescein-equivalent concentration above about 10 nM; inconclusive means between about 1.1 nM and that limit
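Compounds (23 nL) in 100 mM Tris pH 8.0, 15 min at room temperature, then fluorescence read at 480 nm excitation/540 nm emission. Signal converted to fluorescein-equivalent concentration from an on-plate fluorescein standard curve.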
A488 autofl: compound autofluorescence in A488 spectral region; AID 591; 59,000 tested, 0.1% active; max dye equivalency, M; compound autofluorescence, A488 spectral region, dye equivalency; Compound Type: qHTS ECL - MLSMR
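Readout is A488 dye-equivalent concentration, calibrated by a per-plate six-point Alexa 488 series. Compounds in 100 mM Tris buffer pH 8.0 were incubated 15 min at room temperature. Plates were imaged using 480 nm excitation/540 nm emission filters.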
TexasRed autofl: compound fluoresces in the Texas Red spectral region. Compound fluorescence, Texas Red channel, 547/618 nm; hits give high values. 59,000 tested, 0.06% active. max dye-equivalent concentration, M. AID 587; in the data active means max dye-equivalent concentration above about 10 nM; inconclusive means between about 1.1 nM and that limit
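Spectral interference profiling: each compound concentration's relative fluorescence, read with a 547 nm excitation and 618 nm emission filter pair, was normalized to a per-plate Texas Red standard curve.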
A number is an active result; n = inactive; u = inconclusive; ! = not active in a repeat. Unless noted, how the calls were made is not given here.

SMILES	Resorufin fluor	A647 autofl	Rhodamine autofl	Fluorescein autfl	A488 autofl	TexasRed autofl
CCCn1c(=N)c(C(=O)NCc2ccc3c(c2)OCO3)cc2c(=O)n3cccc(C)c3nc21	n	n	n	1.4e-08M	n	n
CC1(C)S[C@@H]2[C@H](NC(=O)C(N)c3ccccc3)C(=O)N2[C@H]1C(=O)O (stereo partly specified)	n	n	n	u	n	n
CCOC(=O)c1ccc(CC(=O)c2oc3cc(O)ccc3c2C)o1	n	n	n	2.3e-08M	n	u
O=c1cc(-c2ccccc2)oc2cc(O[C@H]3O[C@H](CO)[C@@H](O)[C@H](O)[C@@H]3O)c(O)c(O)c12	n	n	n	n	n	n
CCOC(=O)c1cnc(-n2nc(C)cc2C)nc1NC1CCCCC1	n	n	n	u	n	n
C[C@@H]1O[C@H](O[C@@H]2[C@@H](Oc3cc(O)c4c(c3)O[C@H](c3ccc(O)cc3)CC4=O)O[C@@H](CO)[C@@H](O)[C@H]2O)[C@@H](O)[C@H](O)[C@@H]1O	n	n	n	u	n	n
CCOC(=O)c1cnn2c(C(F)(F)F)cc(-c3ccco3)nc12	n	n	n	n	n	n
COc1ccc(-c2coc3cc(O[C@@H]4O[C@@H](CO)[C@@H](O)[C@@H](O)[C@H]4O)cc(O)c3c2=O)cc1	n	n	n	n	n	n
O=C1NC(=O)[C@@H]2C3c4ccccc4C=CN3[C@H](C(=O)c3cccs3)[C@H]12 (stereo partly specified)	n	n	n	2.37e-08M	n	n
Cc1cccn2c(=O)c3cc(C#N)c(=NC(=O)c4ccc5c(c4)OCO5)n(CC(C)C)c3nc12	n	n	n	n	n	n
Cc1ccccc1CNc1ncnc2c1ncn2[C@@H]1O[C@@H](CO)[C@H](O)[C@@H]1O	n	n	n	2e-08M	n	u
C=C(CO)[C@H]1Cc2c(ccc3c2O[C@H]2COc4cc(OC)c(OC)cc4[C@@H]2C3=O)O1	n	n	n	n	n	n
O=C(Cn1ccccc1=O)c1cccs1	n	n	n	n	n	n
COCCn1c(=O)c(-c2ccc(F)cc2)nc2cnc(OC)nc21	n	n	n	n	n	n
CCOc1ccc2nc(NS(=O)(=O)c3ccc4c(c3)n(C)c(=O)n4C)sc2c1	n	n	n	1.17e-08M	n	n
COc1ccc(-c2coc3ccc(O[C@@H]4O[C@@H](COC(C)=O)[C@@H](OC(C)=O)[C@@H](OC(C)=O)[C@H]4OC(C)=O)cc3c2=O)cc1	n	n	n	n	n	n
CN1CCc2c(sc3c2C(=O)NC(/C=C/c2ccco2)N3)C1 (stereo unspecified)	n	n	n	1.33e-08M	n	n
CCN(CC)c1ccc2cc(C(=O)Nc3ccc(-n4cnnn4)c(OC)c3)c(=O)oc2c1	n	n	n	6.71e-07M	3.42e-08M	n
COc1cccc2c1[C@@H]1CN(CCCCn3c(=O)[nH]c4c(sc5ncc(-c6ccccc6)nc54)c3=O)C[C@H]1CO2	n	n	n	u	n	n
NC1=CC(=O)c2cccc3cccc1c23	n	n	n	3.56e-08M	u	n
c1ccc2[nH]c(CN3CCCCCC3)nc2c1	n	n	n	u	n	n
C#C[C@H](N)CCC(=O)O	n	n	n	u	n	n
COc1ccc(C2CNC(=O)C2)cc1OC1CCCC1 (stereo unspecified)	n	n	n	1.14e-08M	n	n
O=c1c(-c2cc(F)cc(F)c2)nc2cncnc2n1Cc1ccccc1	n	n	n	u	n	n
N#CCCn1c(=O)c(-c2ccccc2)nc2cnc(OCc3ccccc3)nc21	n	n	n	n	n	n
SMILES	Resorufin fluor	A647 autofl	Rhodamine autofl	Fluorescein autfl	A488 autofl	TexasRed autofl
COC(=O)[C@@H]1[C@@H]2C[C@H]3c4[nH]c5ccccc5c4CCN3C[C@@H]2CC[C@@H]1OS(=O)(=O)O	n	n	n	u	n	n
c1cnc(N2CCN(c3nc4ccccc4n4cnnc34)CC2)nc1	n	n	n	n	n	n
CCNc1ncc2nc(C)c(=O)n(Cc3ccc(F)cc3)c2n1	n	n	n	n	n	n
Nc1nc(SCc2ccccc2Cl)cc(C(=O)O)n1	n	n	n	n	n	n
O=C1O/C(=C\Br)CC[C@@H]1c1cccc2ccccc12	n	n	n	u	n	n
CC(C)=CCC/C(C)=C/COc1c2ccoc2cc2oc(=O)ccc12	n	n	n	n	n	n
Nc1ncnc2c1nc(Br)n2[C@@H]1O[C@H]2COP(=O)(O)O[C@@H]2[C@H]1O	n	n	n	n	n	n
C=CCOn1c(=O)c(-c2cc3ccccc3o2)[n+]([O-])c2ccccc21	n	n	n	1.88e-08M	n	n
Nc1n[nH]c2ccccc12	1.07e-08M	n	1.55e-08M	u	n	2.87e-08M
Cc1cccn2c(=O)c3cc(C#N)c(=NC(=O)c4ccncc4)n(CCCOC(C)C)c3nc12	n	n	n	1.7e-08M	n	u
CCCCCCc1cc2cc(-c3nnc(-c4ccccc4O)o3)c(=O)oc2cc1O	n	n	n	2.6e-08M	n	n
CC(=O)[C@@H]1[C@H]2[C@@H](C(=O)[C@H]3OC[C@H]2O3)[C@@H]2C=Cc3ccccc3N12	n	n	n	1.09e-08M	n	u
CCOC(=O)c1oc2cc(O)ccc2c(=O)c1-c1csc(C)n1	n	n	n	u	n	n
CC1CCCN(c2nc3ccccc3nc2C(C#N)C(=O)OC2CCCCC2)C1 (stereo unspecified)	n	n	n	1.42e-08M	n	u
C[C@@H]1C[C@@]2(C)Oc3ccccc3[C@H]3OC[C@]1(COC(=O)Nc1ccccc1)[C@@H](C)[C@@H]32	n	n	n	n	n	u
O=C1c2cccnc2C(=O)N1Cc1ccc(F)cc1	n	n	n	8.18e-08M	u	n
O=C(c1ccco1)[C@@H]1[C@@H]2C(=O)N(c3ccc(F)cc3)C(=O)[C@@H]2C2c3ccccc3C=CN21 (stereo partly specified)	n	n	n	1.28e-08M	n	u
CN1CCN(c2ccncc2S(=O)(=O)N2CCN(C)CC2)CC1	n	n	n	u	n	n
CCc1nnc(NC(=O)C2CCCN(c3nc4ccccc4s3)C2)s1 (stereo unspecified)	n	n	n	u	n	n
CSc1ccc(C2C(C#N)=C(N)Oc3c2ccc(=O)c2c(C)oc(C)c32)cc1 (stereo unspecified)	n	n	n	u	n	n
CC(=O)S[C@H]1CC2=CC(=O)CC[C@@]2(C)[C@H]2CC[C@@]3(C)[C@H](CC[C@]34CCC(=O)O4)[C@@H]12	u	n	u	4.9e-08M	u	1e-08M
Cc1ccc(/C=c2\sc3nc(-c4ccco4)nn3c2=O)o1	n	n	n	1.5e-08M	n	n
c1ccc2c(-c3ccncc3)c[nH]c2c1	n	n	n	u	n	n
O=C(O)CCCC[C@H]1CCSS1	n	n	n	u	n	u
